Data reported in PubChem BioAssay (Tox21).
A number with no mark means an inactive call. Records with an inconclusive call do not appear. Where a call stands in place of a potency, no number is given. The source made the active and inactive calls. Unless noted, calls follow the shape of the dose curve; as a rule, active = well fitted curve in the direction sought with a large enough effect in the repeat runs; inconclusive = weak or mixed curves; inactive = no such curve, though single readings can be large; an effect the other way counts as inactive or inconclusive.

Key:
[1] = A CellTox Green Cytotoxicity Assay to monitor cytotoxicity in HepG2 cells - 8 hour (AID 1224890); also: nearly all actives have a fitted effect of over 45% in size
Procedure, shortened: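 Fluorescent DNA-binding dye, 600 HepG2 cells/well, 5 h preincubation then compound in DMSO; same plates read at 0–40 h, 37 C.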

[2] = qHTS assay to identify small molecule antagonists of the estrogen receptor alpha (ER-alpha) signaling pathway using the BG1 cell line in the presence of 0.1 nM 17-beta-estradiol - cell viability counter screen (AID 1259241); also: nearly all actives have a fitted effect of over 40% in size
Procedure, shortened: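 Following 5 days in phenol red-free medium with charcoal-stripped serum, VM7Luc4E2 cells received test compounds alongside 0.1 nM 17beta-estradiol (final) at 37C for 22 hr. Live cells were then quantified via protease-substrate fluorescence.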

[3] = qHTS assay to identify small molecule antagonists of the androgen receptor (AR) signaling pathway using the MDA cell line in the presence of 0.5 nM R1881 - cell viability counter screen (AID 1259242); also: nearly all actives have a fitted effect of over 45% in size
Procedure, shortened: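 Human breast carcinoma MDA-kb2 cells, cultured without CO2, receive compounds alongside 0.5 nM (final) R1881 agonist. After 16 hr at 37C, viability is taken as live-cell protease signal.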

[4] = target: Androgen receptor (Homo sapiens) (UniProt P10275); assay: qHTS assay to identify small molecule antagonists of the androgen receptor (AR) signaling pathway using the MDA cell line in the presence of 0.5 nM R1881 (AID 1259243); also: nearly all actives have a fitted effect of over 50% in size
Androgen receptor (Homo sapiens), sequence (P10275 whole entry, looked up): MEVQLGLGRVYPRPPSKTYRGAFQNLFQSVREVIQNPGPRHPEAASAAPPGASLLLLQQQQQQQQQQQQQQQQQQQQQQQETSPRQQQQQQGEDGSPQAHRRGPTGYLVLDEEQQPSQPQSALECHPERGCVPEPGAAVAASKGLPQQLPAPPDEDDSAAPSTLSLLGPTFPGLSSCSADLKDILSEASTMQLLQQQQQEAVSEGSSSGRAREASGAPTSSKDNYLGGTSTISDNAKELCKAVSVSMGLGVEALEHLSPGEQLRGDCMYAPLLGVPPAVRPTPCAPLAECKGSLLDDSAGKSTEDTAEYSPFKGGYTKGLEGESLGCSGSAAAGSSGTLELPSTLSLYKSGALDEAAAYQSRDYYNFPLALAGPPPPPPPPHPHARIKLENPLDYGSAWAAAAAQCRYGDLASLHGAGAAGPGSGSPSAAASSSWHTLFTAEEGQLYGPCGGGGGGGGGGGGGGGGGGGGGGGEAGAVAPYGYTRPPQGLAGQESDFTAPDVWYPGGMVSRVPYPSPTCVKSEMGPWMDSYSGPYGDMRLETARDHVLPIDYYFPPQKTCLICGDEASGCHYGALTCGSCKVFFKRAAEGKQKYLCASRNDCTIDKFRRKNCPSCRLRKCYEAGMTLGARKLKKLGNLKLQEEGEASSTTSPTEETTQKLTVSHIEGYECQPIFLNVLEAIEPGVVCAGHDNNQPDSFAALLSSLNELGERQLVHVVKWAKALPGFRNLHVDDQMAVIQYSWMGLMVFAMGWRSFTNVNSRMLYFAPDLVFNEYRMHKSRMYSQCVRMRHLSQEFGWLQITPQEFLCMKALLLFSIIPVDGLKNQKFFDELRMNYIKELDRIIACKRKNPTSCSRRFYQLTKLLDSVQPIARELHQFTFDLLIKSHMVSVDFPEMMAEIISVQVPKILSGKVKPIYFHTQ
Procedure, shortened: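 Cells: MDA-kb2 (MMTV-luc). Stimulus: 0.5 nM R1881. Time: 16 hr, 37C, no CO2. Detection: ONE-Glo luminescence after 30 min at RT.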

[5] = target: Estrogen receptor (Homo sapiens) (UniProt P03372); assay: qHTS assay to identify small molecule antagonists of the estrogen receptor alpha (ER-alpha) signaling pathway using the BG1 cell line in the presence of 0.1 nM 17-beta-estradiol (AID 1259244); also: nearly all actives have a fitted effect of over 50% in size
Estrogen receptor (Homo sapiens), sequence (P03372 whole entry, looked up): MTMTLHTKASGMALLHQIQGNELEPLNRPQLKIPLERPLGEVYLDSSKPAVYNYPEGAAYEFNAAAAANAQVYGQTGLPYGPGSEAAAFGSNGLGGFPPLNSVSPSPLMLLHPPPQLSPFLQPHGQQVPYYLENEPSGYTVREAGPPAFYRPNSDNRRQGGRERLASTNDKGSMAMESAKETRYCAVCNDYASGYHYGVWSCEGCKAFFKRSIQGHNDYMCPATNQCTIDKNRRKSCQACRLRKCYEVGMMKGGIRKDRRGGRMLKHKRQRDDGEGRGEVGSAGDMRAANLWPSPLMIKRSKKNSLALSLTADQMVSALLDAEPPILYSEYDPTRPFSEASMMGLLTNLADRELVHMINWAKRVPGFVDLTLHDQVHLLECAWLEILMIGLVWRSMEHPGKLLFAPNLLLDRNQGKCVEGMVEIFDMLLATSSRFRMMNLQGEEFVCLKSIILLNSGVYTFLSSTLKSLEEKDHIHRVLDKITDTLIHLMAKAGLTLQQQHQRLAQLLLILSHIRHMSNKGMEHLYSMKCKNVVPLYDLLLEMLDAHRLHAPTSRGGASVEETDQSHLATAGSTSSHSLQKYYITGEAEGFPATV
Procedure, shortened: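 Seeding of stripped-serum-adapted VM7Luc4E2 cells, 24 h attachment, compound transfer, then 0.1 nM final 17beta-estradiol; after 22 h incubation, ONE-Glo reagent and luminescence reading.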

[6] = qHTS assay to identify small molecule HDAC inhibitors (AID 1259364); also: potency is read from the fitted curve at half-maximal effect;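 also: wild-type HCT-116 cells with endogenous class I/II HDAC activity; nearly all actives have a fitted effect of over 45% in size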
Procedure, shortened: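 After a 2 hr compound incubation (37C, 5% CO2), HCT-116 cells seeded at 1,500/well the day before received HDAC-Glo reagent; signal read as luminescence after 30 min at room temperature.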

[7] = qHTS assay to identify small molecule HDAC inhibitors - cell viability counter screen (AID 1259365); also: series mostly up to about 92 µM; nearly all actives have a fitted effect of over 50% in size
Procedure, shortened: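 HCT-116 wild-type, overnight attachment; 2hr drug exposure, 37C; CellTiter-Glo luminescent ATP readout after 30min RT.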

[8] = qHTS assay to identify small molecule agonists of the sonic hedgehog signaling (Shh) pathway - cell viability counter screen (AID 1259366); also: nearly all actives have a fitted effect of over 50% in size
Procedure, shortened: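 Compounds in DMSO were pin-transferred onto 3T3 Gli1-Luc cells that had settled 4hr; plates then stood 24hr at 37C and 5% CO2. One hour before the end, CellTiter-Fluor was added and fluorescence recorded.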

[9] = qHTS assay to identify small molecule antagonists of the sonic hedgehog signaling (Shh) pathway - cell viability counter screen (AID 1259367); also: nearly all actives have a fitted effect of over 55% in size
Procedure, shortened: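 Viability was read by CellTiter-Fluor fluorescence in the same wells, reagent added 23 hr into compound treatment and incubated 1 hr at 37C. The 3T3 Gli1-Luc reporter cells (2,000/well) received conditioned medium after compound and ran 24 hr.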

[10] = qHTS assay to identify small molecule agonists of the sonic hedgehog signaling (Shh) pathway (AID 1259368; calls by dose curve;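 also: NIH/3T3-derived 3T3Gli1-Luc cells carrying a stable Gli1-driven firefly luciferase reporter; series mostly up to about 92 µM; nearly all actives have a fitted effect of over 15% in size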)
Procedure, shortened: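 Stable NIH/3T3 Gli1-Luc reporter clone; 24 hr cpd exposure after a 4 hr settling period; luminescence endpoint.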

[11] = qHTS assay to identify small molecule antagonists of the sonic hedgehog signaling (Shh) pathway (AID 1259369; calls by dose curve; also: nearly all actives have a fitted effect of over 45% in size; also: potency is read from the fitted curve at half-maximal effect)
Procedure, shortened: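 Gli1 transcriptional reporter (firefly Luc) in NIH/3T3 background, conditioned-medium activated. 24hr exposure, luminescence endpoint.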

[12] = target: Estrogen receptor beta (Homo sapiens) (UniProt Q92731); assay: qHTS assay to identify small molecule agonists of the estrogen receptor beta (ER-beta) signaling pathway (AID 1259377; active = well fitted activation curve with a large enough effect in the signal ratio in the repeat runs, not every such curve was filed as active; the % refers to the signal ratio)
Estrogen receptor beta (Homo sapiens), sequence (Q92731 whole entry, looked up): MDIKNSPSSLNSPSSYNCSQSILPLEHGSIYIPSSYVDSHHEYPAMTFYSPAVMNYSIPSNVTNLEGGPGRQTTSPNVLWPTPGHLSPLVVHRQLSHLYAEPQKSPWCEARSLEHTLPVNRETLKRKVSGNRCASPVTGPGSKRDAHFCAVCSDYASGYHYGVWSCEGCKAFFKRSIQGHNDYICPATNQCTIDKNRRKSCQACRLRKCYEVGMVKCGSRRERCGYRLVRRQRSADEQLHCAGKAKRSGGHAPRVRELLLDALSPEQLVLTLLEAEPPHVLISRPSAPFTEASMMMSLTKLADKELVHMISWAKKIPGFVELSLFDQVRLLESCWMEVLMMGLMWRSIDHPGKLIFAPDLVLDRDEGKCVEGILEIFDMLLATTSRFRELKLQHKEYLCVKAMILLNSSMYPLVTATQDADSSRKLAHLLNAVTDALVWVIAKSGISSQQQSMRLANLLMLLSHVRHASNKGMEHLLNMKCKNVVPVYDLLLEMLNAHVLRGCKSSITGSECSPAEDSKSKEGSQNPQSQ
Procedure, shortened: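 qHTS in ER-beta-UAS-bla HEK293T cells: 6 hr settling, then 16 hr compound at 37C, then LiveBLAzer substrate 2 h at RT before fluorescence reading.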

[13] = target: Estrogen receptor beta (Homo sapiens) (UniProt Q92731); assay: qHTS assay to identify small molecule antagonists of the estrogen receptor beta (ER-beta) signaling pathway (AID 1259378; active = well fitted inhibition curve with a large enough effect in the signal ratio in the repeat runs, not every such curve was filed as active; the % refers to the signal ratio)
Procedure, shortened: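 Antagonist mode: compounds added to beta-lactamase reporter HEK293T ER-beta-UAS cells stimulated with E2 (1nM final), 16 hr at 37C. LiveBLAzer B/G FRET substrate, 2 hours room temperature, fluorescence read-out.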

[14] = qHTS assay to identify small molecule agonists of the estrogen receptor beta (ER-beta) signaling pathway - cell viability counter screen (AID 1259380); also: nearly all actives have a fitted effect of over 30% in size
Procedure, shortened: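 In this qHTS counter screen, HEK293T cells carrying an ER-beta/UAS beta-lactamase reporter, grown in 2% charcoal-stripped FBS, received compound for 16 hr; ATP-based CellTiter-Glo luminescence was then read after 30 min at room temperature.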

[15] = target: Androgen receptor (Homo sapiens) (UniProt P10275); assay: qHTS assay to identify small molecule agonists of the androgen receptor (AR) signaling pathway in the presence of an antagonist (AID 1259381; calls by dose curve; also: nearly all actives have a fitted effect of over 15% in size)
Procedure, shortened: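 AR antagonist background: nilutamide 3.0uM final. Cell line: MDA-kb2, MMTV-driven luciferase, responsive to both AR and GR. Exposure 16hr, 37C, no CO2; ONE-Glo luminescence.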

[16] = qHTS assay to identify small molecule antagonists of the estrogen receptor beta (ER-beta) signaling pathway - cell viability counter screen (AID 1259382);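 also: HEK293T cells carrying ER-beta-UAS-bla reporter stimulated with estradiol; series mostly up to about 92 µM; nearly all actives have a fitted effect of over 55% in size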
Procedure, shortened: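 HEK293T ER-beta-UAS-bla, 2% charcoal-stripped FBS; compounds + 1nM E2 16 hr 37C; CellTiter-Glo luminescence, 30 min RT.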

[17] = target: Estrogen receptor (Homo sapiens) (UniProt P03372); assay: qHTS assay to identify small molecule agonists of the estrogen receptor alpha (ER-alpha) signaling pathway in the presence of an antagonist (AID 1259383; calls by dose curve; also: top concentration of the series differs between compounds; nearly all actives have a fitted effect of over 15% in size)
Procedure, shortened: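 ER-alpha agonism measured under antagonist challenge: 10.0nM ICI-182,780 (final) plus compound, 15 concentrations, 22hr, VM7Luc4E2 ERE-luciferase cells. Read by luminescence.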

[18] = qHTS assay to identify small molecule agonists or antagonists of the thyroid stimulating hormone receptor (TSHR) signaling pathway - wild type cell line counter screen (AID 1259384; calls by dose curve)
Procedure, shortened: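 Counter screen in untransfected Hek293: compounds (15-point titration, triplicate) plus phosphodiesterase inhibitor Ro20-1724 added after 18 h plating; 30 min RT. Intracellular cAMP via competitive d2/cryptate immunoassay, 1 h incubation.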

[19] = qHTS assay to identify small molecule phospholipidosis (PLD) inducers (AID 1259344; active = well fitted curve in the direction sought with a large enough effect; an effect the other way counts as inactive or inconclusive)
Procedure, shortened: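 Phospholipid accumulation was scored by imaging: fixed, Hoechst-counterstained HepG2 cells stained with LipidTOX Red after 24 h compound exposure at 37 C. Read-outs were pit count and pit intensity per well or per cell, with amiodarone and DMSO controls.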

[20] = qHTS assay to identify small molecule agonists of the androgen receptor (AR) signaling pathway in the presence of an antagonist - cell viability counter screen (AID 1259379);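 also: MDA-kb2 human breast cancer cells carrying an MMTV luciferase reporter; series mostly up to about 92 µM; nearly all actives have a fitted effect of over 25% in size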
Procedure, shortened: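 Counter screen for cell viability run in parallel with the AR agonist-mode luciferase assay. MDA-kb2 cells were co-treated with nilutamide (3.0uM final) and compounds, then incubated 16 hr at 37C, and CellTiter-Fluor fluorescence was measured.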

| Compound | Potency [1] | Potency [2] | Potency [3] | Potency [4] | Potency [5] | Potency [6] | outcome [7] | Potency [8] | Potency [9] | Potency [10] | Potency [11] | Potency [12] | Potency [13] | Potency [14] | Potency [15] | Potency [16] | Potency [17] | outcome [18] | Potency [19] | Potency [20] |
| --- | --- | --- | --- | --- | --- | --- | --- | --- | --- | --- | --- | --- | --- | --- | --- | --- | --- | --- | --- | --- |
| FC(F)(Cl)C(F)(Cl)Cl | inactive | inactive | inactive | inactive | inactive | inactive | inactive | inactive | inactive | inactive | inactive | inactive | inactive | inactive | inactive | inactive | inactive | inactive | – | – |
| O=C(OC1C[C@H]2CC[C@@H](C1)[N+]21CCCC1)C(O)(c1ccccc1)c1ccccc1 (some centres not stated) | inactive | inactive | inactive | inactive | – | inactive | inactive | inactive | inactive | inactive | inactive | inactive | inactive | inactive | inactive | inactive | – | inactive | inactive | inactive |
| CCCN(C1CCN(C(=O)C2CCNCC2)CC1)[C@@H]1CCc2ccc(OC)cc2C1 | inactive | inactive | inactive | inactive | – | inactive | inactive | – | inactive | inactive | 4.33 µM (active) | inactive | inactive | – | inactive | – | – | inactive | – | – |
| O=C(c1ccco1)N1CCNCC1 | inactive | inactive | inactive | inactive | inactive | inactive | inactive | inactive | inactive | inactive | inactive | inactive | inactive | inactive | inactive | inactive | inactive | inactive | – | inactive |
| CC(Cc1ccccc1)(NC(=O)CN)c1ccccc1 (configuration not stated) | inactive | inactive | inactive | – | inactive | inactive | inactive | inactive | inactive | inactive | – | inactive | inactive | – | – | inactive | inactive | inactive | inactive | – |
| CCCc1nc(C)c2c(=O)[nH]c(-c3cc(S(=O)(=O)N4CCN(CC)CC4)ccc3OCC)nn12 | inactive | inactive | inactive | inactive | – | inactive | inactive | inactive | inactive | inactive | – | – | inactive | inactive | inactive | inactive | – | – | inactive | inactive |
| O=S(=O)(O)c1cc(Cl)c(Cl)cc1Cl | inactive | inactive | inactive | inactive | inactive | inactive | inactive | inactive | inactive | inactive | inactive | – | – | – | inactive | – | inactive | inactive | – | inactive |
| CCCC1CCOC(C)S1 (configuration not stated) | inactive | inactive | inactive | inactive | inactive | inactive | inactive | inactive | – | inactive | – | inactive | inactive | inactive | inactive | inactive | inactive | inactive | – | inactive |
| CC[C@H](NC(C)C)[C@H](O)c1ccc(O)c2[nH]c(=O)ccc12 | inactive | inactive | inactive | inactive | inactive | inactive | inactive | inactive | inactive | inactive | inactive | – | – | inactive | inactive | inactive | inactive | – | inactive | inactive |
| Cc1c(N=C=O)cccc1N=C=O | inactive | inactive | inactive | inactive | inactive | inactive | inactive | inactive | inactive | inactive | inactive | inactive | inactive | inactive | inactive | inactive | inactive | inactive | – | inactive |
| CC(CC(C#N)(c1ccccc1)C(C)C)N(C)C (configuration not stated) | inactive | inactive | inactive | inactive | inactive | inactive | inactive | inactive | inactive | inactive | inactive | – | – | inactive | inactive | inactive | inactive | inactive | – | inactive |
| NC(=O)c1cc[n+](CC2=C(C(=O)[O-])N3C(=O)[C@@H](NC(=O)Cc4cccs4)[C@H]3SC2)cc1 | inactive | inactive | inactive | – | inactive | inactive | inactive | inactive | inactive | inactive | – | inactive | inactive | inactive | – | inactive | inactive | inactive | inactive | inactive |
| NC(=O)c1ccccc1 | inactive | inactive | inactive | inactive | inactive | inactive | inactive | inactive | inactive | inactive | inactive | inactive | inactive | inactive | inactive | inactive | inactive | inactive | – | – |
| CCCOC(C)=O | inactive | inactive | inactive | inactive | inactive | inactive | inactive | inactive | inactive | inactive | inactive | inactive | inactive | inactive | inactive | inactive | inactive | inactive | – | inactive |
| COC(=O)/C=C/C(C)=C\C=C\C(C)=C\C=C\C=C(C)\C=C\C=C(C)\C=C\C(=O)O | inactive | inactive | inactive | inactive | inactive | 24.3 µM (active) | inactive | inactive | inactive | inactive | inactive | inactive | inactive | inactive | inactive | inactive | inactive | inactive | – | – |
| CCCc1ccc(OC)cc1 | inactive | inactive | inactive | inactive | inactive | inactive | inactive | inactive | inactive | inactive | inactive | – | inactive | inactive | inactive | inactive | inactive | inactive | – | – |
